hNpr1 antagonist = antagonists of human natriuretic peptide receptor Npr1 | P16066 | Potency, µM (highest dose often 46.3 µM), inactives show top-dose activity change, negative = inhibition, usual class: inhibitors | HEK293 hNpr1 GloSensor cGMP, ANP-stimulated luminescence | AID 1347048 | actives 1.6% (n = 76,000); calls by dose curve; further: nearly all actives have a fitted effect of over 60% in size
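Compound pre-incubated 30 min at room temperature on GloSensor-loaded HEK293 cells stably carrying hNpr1 and the pGS-40F cGMP biosensor. Stimulation uses hNppA at 0.1 nM final; luminescence is taken at baseline and 20 min post-agonist.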
HEK293 tox = cytotoxic compounds in HEK 293 cells. HEK 293 viability, ATP luminescence (CellTiter-Glo), 48-72 h. Potency, µM (doses to about 115 µM), for inactives: at the highest dose activity change, negative = cytotoxicity, usual class: inhibitors. actives 6.6% (n = 94,000). AID 1345083; further: nearly all actives have a fitted effect of over 60% in size
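CellTiter-Glo luminescence (cellular ATP) was read after 48 or 72 hr of compound exposure at 37 degree Celsius. Cells were HEK 293 plated at 250 cells/well.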
FLuc inh = blocks purified firefly luciferase enzyme activity; purified P. pyralis luciferase, luminescence, biochemical; Potency, µM (highest dose often 115 µM), most hits filed as inhibitors; actives 2.5% (n = 76,000); further: nearly all actives have a fitted effect of over 65% in size
Target sequence (P08659 whole entry, looked up): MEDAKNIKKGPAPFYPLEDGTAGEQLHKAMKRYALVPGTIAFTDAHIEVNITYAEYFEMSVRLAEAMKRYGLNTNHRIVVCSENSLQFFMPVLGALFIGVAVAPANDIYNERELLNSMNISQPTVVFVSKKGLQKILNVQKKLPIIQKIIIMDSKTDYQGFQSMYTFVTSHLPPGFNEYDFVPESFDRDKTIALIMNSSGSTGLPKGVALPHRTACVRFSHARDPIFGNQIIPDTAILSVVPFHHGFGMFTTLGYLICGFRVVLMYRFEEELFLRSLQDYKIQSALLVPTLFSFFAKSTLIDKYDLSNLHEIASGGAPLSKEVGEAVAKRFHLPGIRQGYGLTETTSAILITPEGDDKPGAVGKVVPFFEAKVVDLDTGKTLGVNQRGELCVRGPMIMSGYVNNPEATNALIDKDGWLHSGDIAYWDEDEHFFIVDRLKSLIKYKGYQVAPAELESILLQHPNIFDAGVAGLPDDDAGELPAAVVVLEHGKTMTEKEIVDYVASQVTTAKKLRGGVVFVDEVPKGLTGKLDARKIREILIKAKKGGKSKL
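Purified 10nM P. pyralis luciferase with 10uM D-luciferin and 10uM ATP in 50mM Tris acetate pH 7.5, 10mM Mg acetate, 0.01% Tween-20, 0.05% BSA. qHTS titration; luminescence read by CCD imager.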
NIH3T3 tox = cytotoxic compounds in NIH 3T3 cells. actives 4.3% (n = 94,000). NIH 3T3 viability, CellTiter-Glo ATP luminescence, 48-72 h. Potency, µM (series often up to 96.7 µM), without a hit: top-dose activity change, negative = cytotoxicity, actives largely listed as inhibitors; further: nearly all actives have a fitted effect of over 55% in size
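Mouse fibroblast NIH 3T3 cells, 400 per well, received compound via pintool and were incubated for 48 or 72 hr prior to CellTiter-Glo ATP luminescence measurement.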
An asterisk follows results filed as active; i = inactive; ? = inconclusive; · = no result shown; ! = not active in a repeat; [ ] = remark or other dose. Shown are actives, neighbours in structure and some others; about 11% of the full set was active somewhere. Unless noted, the call rests on the fitted dose curve; in most records, active means well fitted curve in the direction sought with a large enough effect; inconclusive means small, poorly fitted or top-dose-only effect, or another doubt; inactive means no such curve, though single readings can be large; an effect the other way counts as inactive or inconclusive. On the % scale 0 is the no-effect control and ±100 the full control effect; potency means the concentration at half of the fitted maximal effect.

SMILES | hNpr1 antagonist | HEK293 tox | FLuc inh | NIH3T3 tox
COc1cccc(C(=O)N2CCC3(CC2)CC(c2cccc(C(F)(F)F)c2)=NO3)c1 | · | 44.7µM* | · | ?
Fc1ccc(-c2cc(-c3cn[nH]c3)c3cncn3c2)cc1 | -15.2%[70.6 µM] | ? | i | 44.7µM*
Cc1ccc(NC(=O)N2CCC[C@H]2c2nc(-c3ccc(F)cc3)n[nH]2)cc1C | · | ? | · | 28.2µM*
CC(C)Cn1c(=O)c(C(=O)N2CCOCC2)nc2cccnc21 | · | 1.9%[172 µM] | · | -9.6%[138 µM]
O=C(c1ccco1)N1CCCC(CCc2cccc(F)c2)C1 (configuration not stated) | 5.6% | 79.4µM* | i | ?
Cc1ccc(-c2cc(N3CCCN(C(=O)Cc4ccccc4)CC3)n[nH]2)cc1C | -12.7% | ? | ? | 39.8µM*
C=CCNC(=O)N[C@H]1CO[C@H]2[C@@H]1OC[C@@H]2Nc1nccc(-c2ccc(OC)cc2)n1 | -1.9%[70.6 µM] | 89.1µM* | i | ?
COc1ccc([C@H]2C[C@@H](O)[C@@H](O)[C@@H]2NS(=O)(=O)c2ccc(C(F)(F)F)cc2)cc1 | 1.6%[70.6 µM] | 100µM* | i | -27.5%[174 µM]
COc1ccc(-c2nc3cc(C(=O)NCc4ccccc4F)ccc3o2)cn1 | · | -11.8% | · | -9.6%
Cc1cccc(N2Cc3c(NC4CCCC4)ncnc3N(C)CC2=O)c1 | · | -19.2% | · | ?
COc1ccc(-c2ccccc2C(=O)NCc2ccccn2)nn1 | · | i | · | -7.4%[138 µM]
COc1ccc(CN2C(=O)CO[C@H]3CN(C4CCOCC4)C[C@H]32)cc1 | 2.8%[70.6 µM] | -2.3%[172 µM] | i | ?
CCOCCCNC(=O)N1CC(Oc2ccc(-c3nc(-c4ccccc4)no3)cc2)C1 | 0.562µM* | ? | ? | -28.1%
Cc1ccccc1-c1nc(N2CCOCC2)cc2c1CN(Cc1cnn(C)c1)C2=O | -0.1%[70.6 µM] | ? | i | ?
O=C(Nc1ccc2c(c1)OCCO2)N1CCc2nn(CC3CC3)c(=O)n2CC1 | · | -3.1% | · | -13.8%
COCCNC(=O)CN1CN(c2ccccc2)C2(CCN(C(=O)C3CCCCC3)CC2)C1=O | 0.6% | -3.8% | i | -24.0%
CSc1cccc(NC(=O)N[C@H]2CCN(C(=O)CC(C)(C)C)[C@@H]2C(=O)N[C@H](Cc2ccccc2)C(N)=O)c1 | 3.9% | -5.0% | i | -18.0%
COc1ccc(Nc2ncc(-c3cnn(C)c3)c3c2OCC3)cc1 | 6.2%[70.6 µM] | ? | 25.1µM* | ?
NC(=O)c1cccc(-c2ccc3c(n2)CN(Cc2ccc(F)cc2)C(=O)CO3)c1 | ? | ? | i | ?
CCc1nc2c(c(-c3ccc(O)cc3)n1)CN(C(=O)c1ccc(C(F)(F)F)cc1)CC2 | · | 0.3% | · | -27.6%
O=C(NCCc1ccc(F)cc1)c1nc2cccnc2n(C2CC2)c1=O | · | i | · | -11.8%
COCCNC(=O)CCCN1C(=O)COc2ccc(C(=O)COc3ccc(F)c(Cl)c3)cc21 | -2.7% | ? | i | ?
O=C(NCCn1ccn2nc(-c3ccc(F)cc3)cc2c1=O)c1cccc2[nH]ccc12 | -12.7% | i | i | i
O=C(Nc1cccnc1)c1nc2c(o1)CCN(Cc1cccs1)CC2 | -19.2%[70.6 µM] | 89.1µM* | ? | ?
COc1ccc(-c2cnc(Nc3cccnc3)c3c2CCO3)cn1 | -7.4%[70.6 µM] | 70.8µM* | ? | ?
SMILES | hNpr1 antagonist | HEK293 tox | FLuc inh | NIH3T3 tox
O=C(O)c1cnc(N2CCCCC2)nc1-c1ccccc1 | 7.8% | 1.3% | i | ?
O=C(NC1CCCCC1)N1c2ccccc2CC1c1noc(C2CCOCC2)n1 (configuration not stated) | 2.4% | -21.1% | i | -14.3%
Cc1ccc(-n2c(C3CCN(C(=O)c4ccc(F)c(Cl)c4)CC3)n[nH]c2=O)cc1 | -8.1% | -2.2% | i | 12.6µM*
COc1ccc(OCc2nc3c(n2Cc2ccccc2)C(=O)N(Cc2ccccc2F)CCN3)cc1OC | -16.6% | ? | i | ?
CC(C)(C)c1ccc(-c2noc(CNC(=O)CN3C(=O)CNC3=O)n2)cc1 | -2.7% | -0.8% | 17.8µM* | -5.7%
c1ccc(Oc2cc3c(cn2)NCCN(Cc2ccc4[nH]ccc4c2)C3)cc1 | ? | 89.1µM* | i | ?
O=C(Nc1cccc(-c2nnc3n2CCCC3)c1)c1ccccc1Cl | 0.0% | 6.3% | i | 0.5%
COc1ccccc1Nc1ccnc(N2CCC(NC(=O)Cc3cccc(Cl)c3)CC2)n1 | · | ? | · | 31.6µM*
CSCCC(=O)N1CCc2[nH]nc(-c3ccc(C(F)(F)F)cc3)c2C1 | -14.4% | ? | ? | ?
O=C(NCc1cccc(F)c1)C1CCCN1C(=O)c1cccc(-c2ccccn2)c1 (configuration not stated) | · | -7.6% | · | -8.9%
COc1cccc(CNC(=O)C2CCN(c3nccc(Nc4ccccc4OC)n3)CC2)c1 | · | ? | · | 39.8µM*
O=C(NC1CCCCCC1)C1CCc2nnc(-c3ccc(F)cc3)n21 (configuration not stated) | · | -18.9% | · | -24.1%
CN(C)c1ccc(C(=O)N[C@H]2CO[C@H]3[C@@H]2OC[C@@H]3Nc2nccc(-c3cccs3)n2)cc1 | -26.5% | 44.7µM* | ? | ?
CN1CCC2(CCC1=O)CN(Cc1cccc(Cl)c1Cl)CCN2C (configuration not stated) | -0.7% | -6.4% | i | -0.4%
O=C(NC1CCN(c2ccnc3ccnn23)CC1)c1ccc(Cl)cc1 | · | 44.7µM* | · | ?
O=C(NCc1cccc(C(F)(F)F)c1)C1CCCN(c2ccnc3ccnn23)C1 (configuration not stated) | · | 44.7µM* | · | ?
O=C1c2c(nc(COc3cccc(F)c3)n2Cc2ccccc2)NCCN1CCOc1ccccc1 | -26.3% | ? | i | 35.5µM*
O=C(NCc1ccccc1)C1CCCN1Cc1ccc(-c2cncnc2)cc1 (configuration not stated) | · | ? | · | -20.6%
c1ccc(CN2CCC(Oc3nccnc3N3CCc4ccccc43)C2)nc1 (configuration not stated) | 0.1% | 39.8µM* | i | ?
CCC1(CC)CC1C(=O)N1CCc2onc(-c3cccc(F)c3)c2C1 (configuration not stated) | -26.2% | 44.7µM* | i | ?
COc1ccccc1CNC(=O)C1CCCN1Cc1cccc(-c2ccc(C)c(Cl)c2)c1 (configuration not stated) | · | 39.8µM* | · | 39.8µM*
COc1ccccc1-c1ccc(CN2CCCCC2C(=O)NCC(F)F)cc1 (configuration not stated) | · | ? | · | 44.7µM*!
COc1ccc(NC(=O)c2ccc(-c3ncc4cnc(C5=CCOCC5)cn34)cc2)cn1 | -15.9%[70.6 µM] | ? | i | 31.6µM*

High-throughput results (PubChem)
